The source of these data is PubChem BioAssay AID618 (Sanford-Burnham Center for Chemical Genomics, 2007).

Hit rate of the full screen: of about 87,000 compounds, about 540 (0.62%) were called active. No rule for the calls is given here. The entries come from a sample that favours actives as a whole. Measured potencies and affinities stand elsewhere.

A short description of this assay: MT1-MMP gene expression reporter suppression – cell-based, luciferase reporter, luminescence (AID 618).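 Also: actives suppress MT1-MMP promoter-driven transcription so potencies describe inhibitors.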 The following applies: MT1-MMP promoter luciferase reporter cells.
Take `Cc1ccc(OCC(=O)Nc2cccc(O)c2)cc1C`: the compound was classed as inactive.
With `c1ccc(OCCn2c(-c3ccco3)nc3ccccc32)cc1`, the outcome was inactive.
Regarding `O=C(CSc1nnc(Cc2cccs2)n1Cc1ccco1)Nc1ccc(Cl)cc1Cl`, the compound was called inactive.
As to `O=C(CCC(=O)c1ccc(F)cc1)Nc1cccnc1`, the outcome was inactive.
On to `O=C(CCl)N(c1ccccc1)c1c[nH]c2ccccc12`, for which the call was active.
In the case of `Cc1nn(-c2ccccc2)c2c1C1(C(=O)N(C(C)C)c3ccccc31)C(C#N)=C(N)O2` (centres undefined), the compound was called inactive.
For the compound `Cc1ccc2cc(CCNC(=O)C(C)C)c(=O)[nH]c2c1`, the result was inactive.
The same measure for `CCN1CCN(C(=O)c2cc3c(=O)oc4ccc(C)cc4c3s2)CC1`: “inactive”.
As for `Cc1ccc(C)c(N(CC(=O)NC2CCCCC2)C(=O)CCC(=O)Nc2ccccn2)c1`, the outcome was inactive.
Take `O=c1[nH]c(CN2CCN(c3ccc([N+](=O)[O-])cc3)CC2)nc2ccsc12`: the compound was classed as inactive.
For `COc1ccc2sc(NC(=O)c3ccco3)nc2c1`, the compound was classed as active.
For `COc1ccc(OC(C)C(=O)N2CC(C)OC(C)C2)cc1` (centres undefined), the compound was called inactive.
As for `CCOC(=O)c1sc(NC(=O)c2cncc(Br)c2)nc1C`, the entry is “inactive”; as for `COc1ccc(CNC(=O)c2ccc3c(c2)N(C)C(=O)CS3=O)cc1` (centres undefined), “inactive”.
With `COc1cc(SC)ccc1C(=O)Nc1ccccc1`, the outcome was inactive.
In the case of `Cc1ccc2oc(-c3cccc(NC(=O)C4CCCO4)c3)nc2c1` (centres undefined), the compound was classed as inactive.
The same measure for `CCOc1ccc(N(CC(=O)NCC2CCCO2)S(=O)(=O)c2ccc(SC)cc2)cc1` (centres undefined): “inactive”; for `CC(=O)N1c2ccccc2N(Cc2ccc(C)cc2C)C(=O)C1(C)C`: “active”; for `CC[C@H]1CN2CCc3cc(OC)c(OC)cc3[C@@H]2C[C@@H]1C[C@H]1NCCc2cc(OC)c(OC)cc21`: “active”.
In the case of `CC(=O)N1CCc2cc(S(=O)(=O)CCC(=O)O)ccc21`, the call was inactive.
With `COCCOC(=O)C1=C(C)NC2=C(C(=O)CCC2)C1c1cc2c(cc1Br)OCO2` (centres undefined), the result was inactive.
Take `Oc1cccc2ccc(Nc3ccccn3)nc12`: the compound was classed as active.
As for `Cc1cccc(N2CCN(C(=O)c3ccc(CS(=O)(=O)c4ccccc4C)o3)CC2C)c1` (centres undefined), the call was active.
As for `COc1ccc(-c2noc(CCC(=O)Nc3nc4ccccc4s3)n2)cc1`, the entry is “inactive”.
With `Cc1csc(NC(=O)c2cc3c(s2)CCC3)n1`, the compound was classed as active.
For the compound `CSCC[C@H](NC(=O)CCn1nnc2ccccc2c1=O)C(=O)O`, the compound was classed as inactive.
Regarding `Cc1nn2cc(-c3ccccc3)nc2[nH]c1=O`, the result was inactive.
As for `O=C(Nc1cnc2ccccc2c1)c1cccnc1`, the entry is “inactive”; as for `CC(=O)NC(c1ccco1)c1ccc2cccnc2c1O` (centres undefined), “inactive”.
The same measure for `O=C(O)C1CCN(S(=O)(=O)c2ccc(Oc3ccccc3)cc2)CC1`: “inactive”.
For `COC(=O)Cc1ccc(NC(=O)c2ccc(Br)o2)cc1`, the compound was called inactive.
Consider `COC(=O)c1ccc(OC(=O)c2ccc(OC)c(OC)c2)c(OC)c1`, for which the result was inactive.
For the compound `CC(=O)N(/N=C1\Sc2ccccc2C1=O)c1ccccc1C`, the call was inactive.
On to `COc1cc(C(N)=O)ccc1OCc1ccccc1`, for which the outcome was inactive.
As for `CCOC(=O)C1=NN(c2ccc(Cl)cc2)C(c2ccccc2)CC1=O` (centres undefined), the entry is “inactive”; as for `CCOC(=O)c1sc(Nc2ccccc2)nc1C`, “inactive”.
For `CCOC(=O)N1CCN(C(=O)CN(C2CCCCC2)S(=O)(=O)c2ccc(Cl)cc2)CC1`, the compound was called inactive.
Regarding `CCOc1ccccc1-c1nnc(SCC(=O)Nc2ccccc2)o1`, the outcome was inactive.
On to `c1ccc2sc(-c3ccc4c(c3)OCO4)nc2c1`, for which the result was inactive.
`COCc1nnc(NC(=O)c2sc3ccccc3c2Cl)s1`: the result was inactive.
As for `CC(C)C(=O)Nc1ccc2oc(-c3cc(F)c(F)cc3Cl)nc2c1`, the result was inactive.
As for `CC1=CC(=O)C=C(C)C1=NOS(=O)(=O)c1ccccc1`, the compound was classed as active.
Take `O=C(N1CCN(c2ccccn2)CC1)N1c2ccccc2Sc2ccccc21`: the compound was classed as active.
`O=C(OCc1nnc(-c2ccc(Cl)cc2)o1)c1ccc(=O)n(Cc2ccccc2)n1`: the result was inactive.
`Cc1cc(C(=O)NCCCN2CCN(C3CCCCC3)CC2)n(-c2ccccc2)n1`: the compound was called inactive.
Consider `O=C(c1cccs1)N(Cc1ccco1)c1nc(-c2ccc(F)cc2)cs1`, for which the result was inactive.
For the compound `O=C(COc1ccc(Cl)cc1Cl)Nc1ccccn1`, the call was active.
As for `CCOC(=O)Cn1cc(C(=O)OC)c2ccccc21`, the compound was called inactive.
Consider `Nc1nonc1/C(=N/O)N1CCN(CCO)CC1`, for which the result was inactive.
As for `CC(C)(C)n1nnnc1CN(Cc1ccco1)Cc1cc2cc3c(cc2[nH]c1=O)OCO3`, the result was inactive.
For the compound `COCCN1C(=O)c2ccccc2C(C(=O)NCCCN2CCCC2)C1c1c[nH]c2ccccc12` (centres undefined), the outcome was inactive.
As for `Cc1ccc(Nc2cc(C)nn2-c2nc(C)cc(C)n2)cc1`, the entry is “inactive”; as for `COc1ccc(N2CCN(C(=O)CSc3nnc(-c4cccnc4)n3-c3ccc(F)cc3)CC2)cc1`, “inactive”; as for `CNc1cc(C)nc(-n2nc(C)cc2C)n1`, “inactive”.
Regarding `COCCn1c(C)cc(C(=O)CSc2nnc(C)s2)c1C`, the outcome was active.
Take `CCn1ncc(Br)c1C(=O)Nc1ccc(F)cc1F`: the compound was classed as inactive.
For the compound `Cc1ccc(NC(=O)c2ccc(S(=O)(=O)N3CCCC3)cc2)cc1`, the outcome was inactive.
With `CCOc1ccc(-c2nc(-c3ccncc3)no2)cc1OCC`, the outcome was inactive.
The same measure for `COc1ccc(NC(=O)c2cnc3sccn3c2=O)cc1`: “inactive”; for `Cc1ccc(NC(=O)c2noc3c2CCCCC3)cc1`: “inactive”.
For the compound `Cn1c(NC(=O)CC(C)(C)C)cc(=O)n(C)c1=O`, the compound was called inactive.
On to `Cc1cc(NC(=O)c2ccccc2)sc1C`, for which the call was inactive.
On to `c1ccc(C2C3=C(CCCC3)Nc3ncnn32)cc1` (centres undefined), for which the call was inactive.
As to `COc1ccc(S(=O)(=O)N2CCN(c3ncnc4c(-c5ccccc5)nsc34)CC2)cc1`, the compound was classed as inactive.
For the compound `CCCC1=Nc2cc(C(=O)NCCCOC(C)C)ccc2Sc2ccccc21`, the outcome was inactive.
Consider `CC1=CC(C)(C)N(S(=O)(=O)c2ccc(C)cc2)c2cc(C)ccc21`, for which the compound was called active.
Consider `CCn1c(SCC(=O)N2CCN(c3ccc(F)cc3)CC2)nc2ccccc2c1=O`, for which the outcome was inactive.
Consider `O=S(=O)(Nc1cccc2ncccc12)c1cccs1`, for which the result was active.
With `COc1ccccc1NC(=O)NC(=O)N(C(C)C)S(C)(=O)=O`, the compound was classed as inactive.
Turning to `c1ccc(Cn2c(-c3cncs3)nc3ccccc32)cc1`, the result was inactive.
On to `CCCCc1ccc(-c2ccc(Br)cc2)nc1`, for which the compound was classed as inactive.
Turning to `Cc1nc(CSc2nc3[nH]ncc3c(=O)n2-c2ccccc2)cs1`, the call was inactive.
For `O=C(CN1CCN(c2ccccc2)CC1)Nc1c(C(=O)C2CC2)oc2ccccc12`, the compound was called inactive.
Consider `CC1=NC(=O)C(N=Nc2ccccc2)N1c1ccccc1` (centres undefined), for which the compound was called inactive.
The same measure for `CCCCOC(=O)C1C2C=C[C@]3(CN(CCCOC)C(=O)[C@H]13)O2` (some centres undefined): “inactive”; for `COC(=O)C(C)Oc1ccc(=O)[nH]n1` (centres undefined): “inactive”.
As for `CC(C)COC(=O)CNc1n[nH]c(=S)[nH]c1=O`, the entry is “inactive”.
As to `Cc1ccc(S(=O)(=O)N(CC(=O)N2CCC(C(N)=O)CC2)Cc2ccc(F)cc2)cc1`, the outcome was inactive.
The same measure for `Cc1cc(NC(=O)CCCC(=O)Nc2ccc(F)cc2)no1`: “inactive”; for `c1coc(-c2nnc(NC3=NCCC3)o2)c1`: “inactive”; for `Cc1ccc(S(=O)(=O)N(C)Cc2ccc(-c3nnc4n3CCC4)cc2)cc1`: “inactive”.
The same measure for `Clc1c(CSc2nc3ccccc3o2)nc2sccn12`: “inactive”; for `COc1ccc(-c2nc(-c3ccncc3)no2)cc1OC`: “inactive”.
Turning to `Cc1cccc(CCNC(=O)C2CCC(=O)N2Cc2ccc(F)cc2)c1` (centres undefined), the call was inactive.
Turning to `O=C(O)c1cccc(COc2ccccc2Cl)c1`, the call was active.
Turning to `COC(=O)c1ccccc1NC(=O)Cn1c(=O)oc2ccc(Cl)cc21`, the compound was called inactive.
With `COc1ccc(-c2cn3c(C)c(C(=O)N4CCc5ccccc5C4)sc3n2)cc1`, the compound was called inactive.
With `COc1cccc(C2CC(=O)Nc3cc4c(cc32)OCCO4)c1OC(C)C` (centres undefined), the compound was called inactive.
Turning to `COC(=O)N1CC=CC1(C)C(=O)NCC1CC1` (centres undefined), the outcome was inactive.
As for `N#Cc1cc(N)c(Nc2ccccc2)cc1C#N`, the entry is “inactive”; as for `COc1ccc(C(NC(N)=O)c2ccccc2)cc1` (centres undefined), “inactive”.
Take `COc1ccc(OCc2cccc(C(=O)O)c2)cc1`: the result was active.
As for `CCN1CC=C2C(C#N)=C(N)C(C#N)(C#N)[C@H](c3ccoc3)[C@H]2C1`, the entry is “inactive”; as for `CCOc1cc(/C=N/N=C(/N)c2nonc2N)cc(Br)c1OCc1ccc(Cl)cc1`, “inactive”.
As for `c1ccc(Nc2ccccn2)cc1`, the entry is “inactive”; as for `CN=c1scc(C)n1/N=C/c1ccc(O)c(O)c1O`, “inactive”; as for `COc1cccc(-c2nc3ccc(O)cc3c(=O)o2)c1`, “inactive”.
On to `CCCCCCc1ccc(OCC(=O)O)cc1OCC(=O)O`, for which the compound was called inactive.
Turning to `C=CCSc1nnc(-c2ccc(Cl)cc2Cl)o1`, the call was inactive.
As for `Cc1sc2nc(CSc3nnc(Cc4cccs4)n3C3CCCCC3)[nH]c(=O)c2c1C`, the entry is “inactive”; as for `CCC(=O)NCC(c1cccs1)N1CCOCC1` (centres undefined), “inactive”.
As for `CCOC(=O)c1cc(C)n(CCc2ccccc2)c1C`, the entry is “inactive”.
`COc1ccc(NC(=O)/C(Cl)=C(/Cl)S(=O)(=O)Cc2ccccc2)cn1`: the call was active.
As to `CCOc1ccc(NC(=O)CSc2nnc(Cn3c(=O)sc4ccccc43)n2C)cc1`, the call was inactive.
For `CCOc1ccc(C2C(C(=O)c3cccs3)=C(O)C(=O)N2CCCn2ccnc2)cc1` (centres undefined), the compound was called inactive.
Consider `O=C(Nc1cc(C(F)(F)F)ccc1N1CCOCC1)c1c(F)c(F)c(F)c(F)c1F`, for which the call was inactive.
With `N#CC1=C(N)SC(N)=C(C#N)C1C1CC=CCC1` (centres undefined), the result was inactive.
Take `c1ccc(-c2n[nH]c(-c3ccccn3)n2)cc1`: the call was inactive.
Regarding `CCN1C(=O)/C(=C2\C=Cc3ccccc3N2CC)OC1=S`, the call was inactive.
`OCCN1CCN(Cc2cc(Cl)c3cccnc3c2O)CC1`: the outcome was inactive.
As for `CNc1cc([N+](=O)[O-])ccc1N/C=C/C(=O)c1cccs1`, the entry is “inactive”.
As for `CCOc1ccc(C(=O)N2CCCC2)cc1OC`, the entry is “inactive”; as for `c1ccc(-c2nnc(-c3ccccn3)nc2NC2CCCCC2)cc1`, “active”.
As for `Cc1cccc(C)c1Nc1nc2ccccc2o1`, the compound was classed as inactive.
